The supplement of paper PMC9694430

How the values were obtained:
Test in all cases: thermal shift delta Tm vs DMSO control; higher = stronger stabilization (binding)
Details in all cases: 12.5 µM; protein concentration 2 µM
[1] = system: LOC_OS01G57100-cb003
In short: (§1)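 Thermal shift values come from differential scanning fluorimetry on purified rice kinase domains made in E. coli, with melting temperatures obtained from Boltzmann fits. Samples of 19.5 μl held 2 μM kinase, 100 mM potassium phosphate pH 7.5, 150 mM NaCl, 10% glycerol, 5 × SYPRO Orange and compound in DMSO, and were heated from 25°C to 95°C at 0.05°C/s. Each shift is a triplicate mean relative to the DMSO-only protein sample.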

[2] = system: LOC_OS01G60330-cb001
In short: as §1

[3] = system: LOC_OS01G60700-cb002
In short: as §1

[4] = system: LOC_OS01G63280-cb003
In short: as §1

[5] = system: LOC_OS01G67340-cb003
In short: as §1

[6] = system: LOC_OS01G70970-cb002
In short: as §1

[7] = system: LOC_OS02G07810-cb001
In short: as §1

[8] = system: LOC_OS02G08530-cb003
In short: as §1

[9] = system: LOC_OS02G14120-cb001
In short: as §1

[10] = system: LOC_OS02G17970-cb001
In short: as §1

[11] = system: LOC_OS02G45750-cb003
In short: as §1

[12] = system: LOC_OS02G54510-cb004
In short: as §1

[13] = system: LOC_OS03G04050-cb001
In short: as §1

[14] = system: LOC_OS03G12390-cb001
In short: as §1

[15] = system: LOC_OS03G27990-cb004
In short: as §1

[16] = system: LOC_OS03G50450-cb001
In short: as §1

[17] = system: LOC_OS03G50810-cb003
In short: as §1

[18] = system: LOC_OS04G35114-cb001
In short: as §1

[19] = system: T1, LOC_OS04G38480-cb003
T1 sequence (whole entry): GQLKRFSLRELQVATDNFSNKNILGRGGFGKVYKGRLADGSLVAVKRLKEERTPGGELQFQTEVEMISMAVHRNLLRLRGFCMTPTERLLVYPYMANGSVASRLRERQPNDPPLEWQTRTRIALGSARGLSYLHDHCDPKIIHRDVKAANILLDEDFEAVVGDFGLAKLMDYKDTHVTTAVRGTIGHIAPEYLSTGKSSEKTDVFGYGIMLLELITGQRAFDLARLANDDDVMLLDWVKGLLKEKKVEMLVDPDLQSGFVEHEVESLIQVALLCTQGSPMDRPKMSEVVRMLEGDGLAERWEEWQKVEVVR
In short: as §1

[20] = system: T2, LOC_OS04G41100-cb001
T2 sequence (whole entry): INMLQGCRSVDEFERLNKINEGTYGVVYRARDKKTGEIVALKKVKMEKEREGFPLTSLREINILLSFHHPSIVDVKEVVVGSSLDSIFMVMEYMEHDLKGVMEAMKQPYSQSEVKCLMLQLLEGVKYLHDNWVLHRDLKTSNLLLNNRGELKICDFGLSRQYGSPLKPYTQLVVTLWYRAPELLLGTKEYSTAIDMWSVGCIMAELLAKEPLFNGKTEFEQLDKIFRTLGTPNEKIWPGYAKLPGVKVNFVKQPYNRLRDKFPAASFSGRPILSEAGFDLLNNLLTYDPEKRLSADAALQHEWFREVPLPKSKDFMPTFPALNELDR
In short: as §1
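Further: purified Escherichia coli-expressed rice kinase domain construct.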

Compound | thermal shift delta Tm [1] [°C] | thermal shift delta Tm [2] [°C] | thermal shift delta Tm [3] [°C] | thermal shift delta Tm [4] [°C] | thermal shift delta Tm [5] [°C] | thermal shift delta Tm [6] [°C] | thermal shift delta Tm [7] [°C] | thermal shift delta Tm [8] [°C] | thermal shift delta Tm [9] [°C] | thermal shift delta Tm [10] [°C] | thermal shift delta Tm [11] [°C] | thermal shift delta Tm [12] [°C] | thermal shift delta Tm [13] [°C] | thermal shift delta Tm [14] [°C] | thermal shift delta Tm [15] [°C] | thermal shift delta Tm [16] [°C] | thermal shift delta Tm [17] [°C] | thermal shift delta Tm [18] [°C] | thermal shift delta Tm [19] [°C] | thermal shift delta Tm [20] [°C]
Cc1cc(C(=O)NOCCO)c(Nc2ccc(I)cc2F)n(C)c1=O | 1.03 | 0.4 | 0.64 | 0.19 | -0.42 | 0.23 | 0.73 | 0.29 | -0.53 | 0.08 | -0.39 | 0.03 | 0.19 | -0.3 | 0.02 | 1.11 | -0.06 | 0.41 | 0.64 | 0.58
N#Cc1ccc2ncnc(NCCc3ccccc3)c2c1 [Senexin A] | -0.12 | 0.74 | -0.36 | 0.25 | 0.38 | 0.3 | -0.71 | 2.47 | 2.47 | 0.28 | 1.15 | 0.03 | 0.34 | 1.84 | 0.37 | 0.68 | 0.83 | 1.3 | 1.69 | 0.25
CCN1CCN(Cc2ccc(C(=O)Nc3ccc(C)c(Oc4ccc5c(c4)CC(=O)N5)c3)cc2C(F)(F)F)CC1 | 2.21 | 1.36 | 1.34 | 0.98 | 1.05 | 0.43 | 1.19 | 0.8 | 0.22 | 1.43 | 1.5 | 0.41 | 0.79 | 0.12 | 0.67 | 1.13 | 0.7 | 1.2 | 1.7 | 0.5
Cc1ccc(Nc2cc(N[C@@H]3CCCC[C@@H]3N)nnc2C(N)=O)nc1C | 2.34 | 1.23 | 1.25 | 0.77 | 0.39 | 2.01 | 0.12 | 2.54 | 5.04 | 1.48 | 2.16 | 0.73 | 0.52 | 2.19 | 1.5 | 1.66 | 1.11 | 1.06 | 1.11 | 0.51
Cc1ncc(-c2ccnc(Nc3ccc(S(C)(=O)=O)cc3)n2)n1C(C)C | 1.7 | 2.38 | 1.21 | 4.42 | 1.74 | 1.45 | 1.42 | 2.22 | 5.76 | 1.78 | 4.52 | 0.65 | 0.19 | 3.93 | 0.85 | 0.58 | 1.7 | 1.83 | 2.87 | 4.97
CCOc1ccn(-c2ccc(F)cc2)c(=O)c1C(=O)Nc1ccc(Oc2ccnc(N)c2Cl)c(F)c1 | 1.62 | 0.89 | 0.32 | 6.59 | 0.42 | 0.37 | 1.56 | 1.41 | 4.74 | 1.32 | 1.27 | 0.13 | 0.16 | 0.96 | 0.05 | 0.3 | 0.47 | 1.17 | 1.53 | 2.01
